KB-V1 cytotox = qHTS assay for MDR1-selective chemotherapeutics: Primary screen using the drug-selected MDR subline cells KB-V1. hit rate 3.4% among 400,000. KB-V1 MDR cells viability, CellTiter-Glo, 72 h. Potency, µM (highest dose often 46.1 µM), hits mostly cytotoxic. AID 1347076, 2019; note: % is set by controls: 0 for no effect and ±100 for the full control effect; nearly all actives have a fitted effect of over 60% in size
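Cytotoxicity toward P-gp-expressing KB-V1 cells was determined as loss of CellTiter-Glo luminescence after 72 h at 37 degrees C. Compounds were tested in quantitative HTS format across a concentration range, with curves fitted to normalized data.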
MCF10A rereplic = A quantitative high throughput screen for small molecules that induce DNA re-replication in MCF 10a normal breast cells; Potency, µM (doses to about 46.1 µM), for inactives: top-dose activity, positive = re-replication, actives largely listed as activators; hit rate 2.9% among 350,000; MCF 10A DNA re-replication, Hoechst nuclear intensity, 48 h; note: % of control where 0% means no effect; nearly all actives have a fitted effect of over 50% in size
VP16 counter = VP16 counterscreen qHTS for inhibitors of ROR gamma transcriptional activity | AID 2546, 2010 | Drosophila S2 Gal4-VP16 UAS-luciferase, luminescence, 20 h | hit rate 3.5% among 310,000 | Potency, µM (highest dose often 53.6 µM), without a hit: top-dose activity, negative = inhibition, actives largely listed as inhibitors;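 note: Gal4-VP16 expression switched on by copper sulfate through the metallothionein promoter; % is set by controls: 0 for no effect and ±100 for the full control effect; nearly all actives have a fitted effect of over 50% in size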
SW480 rerep = A quantitative high throughput screen for small molecules that induce DNA re-replication in SW480 colon adenocarcinoma cells; AID 624297, 2012; SW480 DNA re-replication, Hoechst DNA content imaging, 48 h; hit rate 1.8% among 340,000; Potency, µM (series often up to 46.1 µM), inactives show at the top dose re-replication activation, most hits filed as activators; note: % of control where 0% means no effect; nearly all actives have a fitted effect of over 55% in size
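DNA re-replication was detected as more nuclei of elevated Hoechst intensity after 48 hr exposure to compound (23 nL pinned per well of 250 cells).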
RORgamma inh = qHTS for inhibitors of ROR gamma transcriptional activity; Nuclear receptor ROR-gamma (Mus musculus), P51450; Drosophila S2 Gal4-RORgamma UAS-luciferase reporter, 20 h; Potency, µM (series often up to 53.6 µM), for inactives: top-dose activity change, negative = inhibition, usual class: inhibitors; hit rate 5.4% among 310,000; note: % is set by controls: 0 for no effect and ±100 for the full control effect; nearly all actives have a fitted effect of over 60% in size
Target sequence (P51450 whole entry, looked up, the tested form may be a part): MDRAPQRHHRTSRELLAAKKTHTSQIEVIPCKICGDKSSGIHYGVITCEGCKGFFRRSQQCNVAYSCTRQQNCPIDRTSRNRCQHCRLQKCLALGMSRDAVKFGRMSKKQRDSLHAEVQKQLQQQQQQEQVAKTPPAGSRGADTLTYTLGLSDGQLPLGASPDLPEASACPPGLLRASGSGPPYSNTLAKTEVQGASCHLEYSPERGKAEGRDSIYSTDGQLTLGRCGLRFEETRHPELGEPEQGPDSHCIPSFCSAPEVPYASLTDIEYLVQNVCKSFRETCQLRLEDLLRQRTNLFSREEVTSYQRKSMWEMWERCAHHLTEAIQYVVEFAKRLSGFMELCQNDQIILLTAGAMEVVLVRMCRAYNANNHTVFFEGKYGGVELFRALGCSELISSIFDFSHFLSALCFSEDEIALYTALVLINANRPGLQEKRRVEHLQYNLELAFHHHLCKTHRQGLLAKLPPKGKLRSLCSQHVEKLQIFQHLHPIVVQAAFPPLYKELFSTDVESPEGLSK
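A Gal4/UAS one-hybrid system in insect cells: metallothionein-promoter Gal4–ROR gamma fusion plus Photinus luciferase reporter. Copper sulfate 700 uM final, 20 hr ambient incubation, luminescent detection after 10 min with reagent.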
KB-3-1 cytotox = qHTS assay for MDR1-selective chemotherapeutics: Primary screen using the parental adenocarcinoma cell KB-3-1. KB-3-1 viability, CellTiter-Glo ATP luminescence, 72 h. Potency, µM (titrated, usually from 46.1 µM), usual class: cytotoxic. hit rate 1.4% among 400,000. AID 1347075, 2019; note: % is set by controls: 0 for no effect and ±100 for the full control effect; nearly all actives have a fitted effect of over 60% in size
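Cells are dispensed, compounds pinned in, plates held at 37 °C for 72 h, then CellTiter-Glo is added and luminescence read after 10 minutes. Cell line: parental KB-3-1 in phenol-red-free DMEM, 10% FBS.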
The depositor's hits bear a star; i = inactive; ? = inconclusive; nt = no result given; ! = not active in a repeat; [ ] = remark or other dose. Rows were chosen to be rich in hits. Some 10% of all compounds tested hit in one or more screens of this group. Calls come from the whole dose curve; as a rule, active = well fitted curve in the direction sought with a large enough effect; inconclusive = small, poorly fitted or top-dose-only effect, or another doubt; inactive = no such curve, though single readings can be large; an effect the other way counts as inactive or inconclusive. Potency is the fitted concentration of half-maximal effect.

SMILES | KB-V1 cytotox | MCF10A rereplic | VP16 counter | SW480 rerep | RORgamma inh | KB-3-1 cytotox
COc1ccc(NC(=O)N2CC[C@@]3(CCCN(C(=O)Oc4ccccc4)C3)C2)cc1 | nt | nt | -11.0% | nt | 3.7% | nt
CCOC(=O)[C@]12Cc3cc(C)ccc3[C@H]1N(Cc1ccccc1)C(=O)c1cc(OC)ccc12 | 9.2µM* | nt | nt | nt | nt | 18.4µM*
Cc1ccc(-c2csc(NC(CO)c3nc4ccccc4n3CCOCCO)n2)cc1 (stereo not drawn) | i | ? | nt | 7.8% | nt | i
C=C1C(=O)O[C@H]2C[C@@H](C)[C@@H]3C=CC(=O)[C@@]3(C)C[C@H]12 | ? | 2.91µM* | 10µM* | ? | 6.31µM* | ?
CCCCCCn1c(=O)c(C(=O)Nc2ncccc2C)c(O)c2ccccc21 | ? | ? | 7.94µM* | ? | 14.1µM* | ?
CN1CCC(O)(c2cccs2)C(C(=O)c2cccs2)C1 (stereo not drawn) | i | ? | 3.16µM* | 19.3% | 3.98µM* | i
CCCC12CN3CC(CCC)(CN(C1)C3c1ccccn1)C2=O (stereo not drawn) | 2.59µM*! | 10.1% | -23.9% | -8.1% | -25.8% | i
CC[C@H](C)[C@H](NC(=O)[C@@H](N)Cc1ccc(O)cc1)C(=O)NCC(=O)N[C@@H](CO)C(=O)N[C@@H](CCCN=C(N)N)C(N)=O | nt | nt | -7.5% | nt | 14.6% | nt
C[C@H]1C/C=C/[C@H]2[C@H](O)[C@H](C)[C@@](C)(O)[C@H]3[C@H](Cc4ccccc4)NC(=O)[C@]32[C@H](O)/C=C/[C@](C)(O)C1 | i | ? | nt | ? | nt | i
Cc1c(C=C2C(=O)NC(=O)NC2=O)c(=O)n(-c2ccccc2)n1C | i | -2.7% | 6.6% | -20.0% | -6.5% | i
Nc1c(C(=O)OCC2CCCO2)c2nc3ccccc3nc2n1Cc1cccs1 (stereo not drawn) | i | ? | 1.8% | 9.4% | ? | ?
C=C1C(=O)O[C@H]2[C@H]1[C@H](OC(=O)CC(=O)O[C@@H]1C[C@@H](C)[C@@H]3C=CC(=O)[C@@]3(C)[C@H]3OC(=O)C(=C)[C@H]13)C[C@@H](C)[C@H]1C=CC(=O)[C@]12C | i | 2.31µM* | 7.08µM* | 1.7% | 7.08µM* | i
CCCCCCC(C)(C)c1cc(OC)c2c(c1)OC(C)(C)[C@@H]1CC=C(C)C[C@@H]21 | nt | nt | -7.1% | nt | -4.9% | nt
CCCCCCCn1c(=O)c(C(=O)Nc2cnccn2)c(O)c2ccccc21 | 2.59µM* | 3.66µM* | 1.8% | ? | -23.1% | 3.26µM*
[CH3][Hg][Cl] | nt | nt | 0.708µM* | nt | 0.891µM* | nt
CC(=O)O[C@@H]1/C=C/[C@](C)(O)C[C@@H](C)C/C=C/[C@H]2[C@H](O)C(C)=C(C)[C@H]3[C@H](Cc4ccccc4)NC(=O)[C@@]123 | i | ? | nt | 18.4µM* | nt | ?
COc1ccc(/C=C/C(=O)c2c(O)n(CCC3=CCCCC3)c(=O)[nH]c2=O)cc1 | 10.3µM* | 7.31µM* | 2.9% | -1.3% | 26.1% | 20.6µM*
O=C(c1cc2cc(Cl)ccc2[nH]1)N1CCC2(CC1)OCCO2 | i | 23.1µM* | -17.8% | -2.4% | 15.7% | i
CNCC(O)c1cc(OCc2ccccc2)c(OCc2ccccc2)cc1F (stereo not drawn) | 18.4µM* | 25.0% | nt | 21.5% | nt | ?
C=C(C)[C@H]1Cc2c(ccc3c2O[C@@H]2COc4cc(OC)c(OC)cc4[C@@H]2C3=O)O1 | nt | 3.93µM*! | ? | ? | ? | nt
Nc1nc(O)c(-c2ccccc2)o1 | nt | 1.4% | 1.0% | -5.1% | 13.9% | nt
CN1CC=C(/C=C/c2ccc(-c3ccccc3)cc2)CC1 | i | 16.4µM* | ? | 5.6% | ? | i
O=C(Nc1ccc2c(c1)OCO2)c1cccn(Cc2ccccc2)c1=O | i | nt | nt | nt | nt | i
CC(=O)Nc1ccccc1C(=O)OCC(=O)c1ccc2ccccc2c1 | 14.6µM* | 0.8% | -2.9% | -3.0% | 42.5% | i
COc1cc(O)cc2c1C(=O)O[C@@H](C)CCCC(=O)CCCCC2 | i | -0.3% | 6.9% | -10.7% | 17.6% | i
SMILES | KB-V1 cytotox | MCF10A rereplic | VP16 counter | SW480 rerep | RORgamma inh | KB-3-1 cytotox
CCCC/C=C/[C@@H](NP(=O)(c1ccccc1)c1ccccc1)c1ccccc1OC | nt | nt | -8.6% | nt | 19.2% | nt
CCC(=NC1CCN(Cc2ccccc2)CC1)c1c(O)[nH]c(=O)[nH]c1=O | ? | 11.6% | -1.7% | -5.3% | -3.4% | i
Fc1ccc(Cn2nnnc2CN2CCC(n3nnc4cc(C(F)(F)F)ccc43)CC2)cc1 | ? | 25.9µM* | -18.0% | -5.8% | 12.0% | i
CC12CCC3C4CCC(=O)C(O)=C4CCC3C1CCC2OC(=O)CCC1CCCC1 (stereo not drawn) | nt | 1.7% | 0.8% | -3.6% | 1.9% | nt
CC1CN(c2ccc([N+](=O)[O-])c3cccnc23)CC(C)N1 (stereo not drawn) | i | 0.1% | -4.5% | -7.0% | 2.1% | i
COC(=O)[C@H]1C(=O)c2ccccc2O[C@@](C(=O)OC)(c2ccccc2)[C@@H]1c1ccccc1 | nt | nt | 3.8%[10 µM] | nt | 21.8%[10 µM] | nt
CCCCC(=O)Cl | nt | nt | 4.6% | nt | 15.0% | nt
COc1ccc(NC(=O)c2cn(CCC#N)nc2-c2ccc(OC)c(OC)c2)cc1 | i | 6.51µM* | -1.0% | -42.8% | 15.9% | i
COCCCn1c(N)c(C(=O)OCCOC)c2nc3ccccc3nc21 | i | -6.6% | -2.3% | ? | -1.2% | i
NC(=NCc1ccc(Cl)cc1)SCCCc1cnc[nH]1 | nt | nt | 2.4% | nt | 7.5% | nt
CCOC(=O)[C@]12Cc3cc(C)ccc3[C@H]1N(CCC(=O)OC)C(=O)c1ccccc12 | 4.11µM* | nt | nt | nt | nt | 13µM*
C=C(C)C1Cc2c(ccc3c2OC2COc4cc(OC)c(OC)cc4C2C3=O)O1 (stereo not drawn) | nt | nt | ? | nt | 0.0355µM* | nt
COC(=O)C1C(=O)C=C(Nc2ccc(F)cc2F)CC1c1ccccc1 (stereo not drawn) | i | -3.6% | -16.6% | -4.7% | ? | i
CCC1C2CC3C4N(C)c5ccccc5[C@]45CC(C2C5O)N3C1O (stereo partly drawn) | nt | nt | -1.9% | nt | 3.1% | nt
COCCCn1c(-c2ccc(OC)cc2)cc(C(=O)NC2CCCCCCC2)c1C | i | ? | -26.6% | ? | -15.1%[10 µM] | ?
C=C1C(=O)O[C@@H]2C[C@@H](C)[C@@H]3C=CC(=O)[C@@]3(C)[C@@H](OC(=O)CC(=O)O[C@H]3[C@@H]4C(=C)C(=O)O[C@@H]4C[C@@H](C)[C@@H]4C=CC(=O)[C@]43C)[C@H]12 | i | ? | 0.631µM* | ? | 1.12µM* | i
CCCCCn1c(=O)c(C(=O)Nc2cc(C)ccn2)c(O)c2ccccc21 | ? | 12.3% | -1.4% | -5.6% | 6.1% | i
Cc1cccc(N2C(=O)NC(=O)/C(=C\C=C\c3ccco3)C2=O)c1 | i | 14.6µM* | ? | ? | -117.0% | ?
Cc1nc2cc(C(F)(F)F)ccc2n1C1CCN(Cc2nnnn2Cc2cccs2)CC1 | ? | 2.8% | -13.0% | -2.6% | -17.9% | i
CC(C)(C)N1CC(C(=O)c2ccccc2)C1c1ccccc1 (stereo not drawn) | 16.4µM* | 28.6% | nt | -1.3% | nt | i
NCc1cccnc1 | nt | 6.9% | -8.9% | -6.0% | 1.7% | nt

Compound activity from PubChem.
